Screens (PubChem BioAssay)
Pol eta inh = DNA polymerase eta (human) inhibition. Potency, µM (doses to about 114 µM), without a hit: top-dose activity change, negative = inhibition, actives largely listed as inhibitors. recombinant Pol eta, fluorescent DNA replication assay. hit rate 1.2% among 390,000; also: % is scaled to controls: 0 for no effect and ±100 for the full control effect
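Pol eta at 10 nM preincubated with compounds 15 min at room temperature; reaction started with fluorescent substrate (50 nM final) and read kinetically at 0 and 10 min.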
Pol beta inh = blocks human DNA polymerase beta activity; P06746; Pol beta primer extension/strand displacement, fluorescence kinetic; Potency, µM (series often up to 114 µM), inactives show top-dose activity change, negative = inhibition, hits mostly inhibitors; hit rate 1.3% among 340,000; AID 485314; also: % is scaled to controls: 0 for no effect and ±100 for the full control effect
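Human Pol beta at 10 nM; strand-displacement substrate 50 nM final. Compound exposure 15 min at room temperature before start, reaction 10 min at room temperature.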
L3MBTL1 block = L3MBTL1 (human) inhibition. Q9Y468. AlphaScreen L3MBTL1–H3K9me1 peptide binding. Potency, µM (highest dose often 57.1 µM), for inactives: top-dose activity, negative = inhibition, hits mostly inhibitors. hit rate 0.66% among 230,000; also: % is scaled to controls: 0 for no effect and ±100 for the full control effect; nearly all actives have a fitted effect of over 60% in size
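Displacement of a biotinylated histone H3(1-15) peptide monomethylated at Lys9 (75 nM) from L3MBTL1 (50 nM) was measured by AlphaScreen after a 30 min room-temperature compound incubation; cefsulodin titration served as intraplate control.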
Pol iota inh = DNA polymerase iota (human) inhibition. Q9UNA4. Pol iota fluorescent replication assay, 10 min. Potency, µM (top dose mostly 115 µM), for the others: at the highest dose activity, negative = inhibition, most hits filed as inhibitors. hit rate 1% among 390,000. AID 588590
Target sequence (Q9UNA4 whole entry, looked up): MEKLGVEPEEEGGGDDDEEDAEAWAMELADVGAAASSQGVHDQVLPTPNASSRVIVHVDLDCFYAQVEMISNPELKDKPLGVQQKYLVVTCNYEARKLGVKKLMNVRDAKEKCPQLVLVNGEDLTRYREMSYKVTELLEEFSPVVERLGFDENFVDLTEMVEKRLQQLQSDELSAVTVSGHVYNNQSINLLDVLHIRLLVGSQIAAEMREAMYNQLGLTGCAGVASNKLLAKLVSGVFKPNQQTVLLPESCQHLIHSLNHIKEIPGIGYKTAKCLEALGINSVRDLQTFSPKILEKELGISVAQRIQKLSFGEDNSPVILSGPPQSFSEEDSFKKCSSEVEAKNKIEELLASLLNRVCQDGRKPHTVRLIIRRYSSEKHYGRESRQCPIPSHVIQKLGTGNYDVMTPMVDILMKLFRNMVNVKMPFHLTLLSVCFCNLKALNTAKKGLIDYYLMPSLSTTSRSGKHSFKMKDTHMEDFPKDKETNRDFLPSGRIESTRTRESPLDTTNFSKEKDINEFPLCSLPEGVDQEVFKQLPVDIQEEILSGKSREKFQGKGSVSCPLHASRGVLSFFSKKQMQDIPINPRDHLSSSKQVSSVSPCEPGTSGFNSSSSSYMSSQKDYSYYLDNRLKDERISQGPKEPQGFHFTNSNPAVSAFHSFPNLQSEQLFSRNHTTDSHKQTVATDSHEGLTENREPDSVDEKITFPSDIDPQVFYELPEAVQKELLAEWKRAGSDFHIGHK
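Pol iota at 10 nM preincubated 15 min with compounds at room temperature; reaction started with fluorescent substrate, 50 nM final. Fluorescence read kinetically at 0 and 10 min; buffer-only wells as negative control.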
WRN inhibitor = WRN helicase (human) inhibition | Q14191 | AID 651768 | Potency, µM (series often up to 114 µM), inactives show top-dose activity change, negative = inhibition, hits mostly inhibitors | hit rate 0.46% among 360,000 | WRN helicase unwinding, fluorescent forked duplex, kinetic; also: % is scaled to controls: 0 for no effect and ±100 for the full control effect; nearly all actives have a fitted effect of over 55% in size
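Screening of the MLSMR collection measured strand separation of a quenched forked DNA duplex (100 nM) by 20 nM WRN with 2 mM ATP, all final. Compounds were preincubated with enzyme 15 min at room temperature.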
Pol kappa inh = DNA polymerase kappa (human) inhibition; hit rate 0.53% among 400,000; Q9UBT6; purified Pol kappa, fluorescent DNA synthesis assay, 10 min; Potency, µM (series often up to 107 µM), for the others: at the highest dose activity, negative = inhibition, actives largely listed as inhibitors; also: % is scaled to controls: 0 for no effect and ±100 for the full control effect
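Readout: fluorescence, taken kinetically at 0 and 10 min. Conditions: 10 nM Pol kappa, 15 min RT compound preincubation, 50 nM substrate final. Controls: enzyme-free buffer wells.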
* hit, by the source's call; [ ] = dose if it differs, or a comment. Sampled rows, rich in hits. Any-hit rate of the full collection: about 2.5%. Calls follow the shape of the dose curve; as a rule, active = well fitted curve in the direction sought with a large enough effect; inconclusive = small, poorly fitted or top-dose-only effect, or another doubt; inactive = no such curve, though single readings can be large; an effect the other way counts as inactive or inconclusive. Potency is read from the fitted curve at half-maximal effect.

O=C(NCc1ccco1)c1ccc(Cn2c(=S)[nH]c3ccccc3c2=O)cc1 was read as Pol eta inh inconclusive, Pol beta inh 20µM*, Pol iota inh 95%, WRN inhibitor -28% and Pol kappa inh -30%.
Cc1ccc(-n2nc3c(c2NC(=O)c2cc4ccccc4o2)CS(=O)(=O)C3)cc1 was read as Pol eta inh -7%, Pol beta inh -2%, Pol iota inh 0%, WRN inhibitor -3% and Pol kappa inh -7%.
COc1cccc(-c2noc(-c3cc4ccccc4oc3=O)n2)c1OC was read as Pol eta inh -7%, Pol beta inh 18%, Pol iota inh 71µM* and Pol kappa inh 1%.
For Nc1cc(=O)nc(SCC(=O)Nc2ccccc2)n1-c1ccccc1 the results were Pol eta inh -13%, Pol beta inh 18%, L3MBTL1 block 12%, Pol iota inh 119%, WRN inhibitor 1% and Pol kappa inh -3%.
For CCOc1ccc(S(=O)(=O)N2CCN(C(=O)c3sccc3C)CC2)cc1 the results were Pol eta inh -11%, Pol beta inh 24%, Pol iota inh 18%, WRN inhibitor -5% and Pol kappa inh -5%.
Screening O=C(Nc1ccc(Cl)cc1F)c1ccc(COc2c(F)c(F)c(F)c(F)c2F)o1 returned Pol eta inh 20µM*, Pol beta inh 45µM*, L3MBTL1 block -9%, Pol iota inh -15%, WRN inhibitor -17% and Pol kappa inh -32%.
Screening CCCNC(=O)c1ccc(N2CCC3(CC2)CC(c2cccc(Br)c2)=NO3)c(NC(=O)c2ccccc2)c1 returned Pol eta inh -14%, L3MBTL1 block -6%, Pol iota inh inconclusive, WRN inhibitor 8% and Pol kappa inh 18%.
Screening O=C(NCc1ccco1)c1cc2nc(-c3ccc4c(c3)OCO4)cc(C(F)(F)F)n2n1 returned Pol eta inh 7%, Pol beta inh 79µM*, L3MBTL1 block 7%, Pol iota inh -5%, WRN inhibitor -14% and Pol kappa inh -30%.
For C[C@H](NC(=O)/C(C#N)=C/c1ccc(O)c(O)c1)c1ccccc1 the results were Pol eta inh 22µM*, Pol beta inh 5%[57.1 µM], Pol iota inh inconclusive and Pol kappa inh inconclusive.
Cc1coc2c1C(=O)C(=O)c1c-2ccc2c(C)cccc12 was read as Pol eta inh 28µM*, Pol beta inh 20µM*, Pol iota inh inconclusive, WRN inhibitor -36% and Pol kappa inh 79µM*.
Cn1cccc1C(=O)Nc1nc(-c2ccccn2)cs1 was read as Pol eta inh inconclusive, Pol beta inh inconclusive, L3MBTL1 block 32µM*, Pol iota inh -150%, WRN inhibitor 4% and Pol kappa inh -10%.
Cc1cc(C(=O)N/N=C/c2cc([N+](=O)[O-])ccc2O)c2ccccc2n1 was read as Pol eta inh -7%, Pol beta inh 51%, L3MBTL1 block 18µM*, Pol iota inh 8%, WRN inhibitor -9% and Pol kappa inh 1%.
For O=C(NCCCn1ccnc1)C(=O)NCC(c1ccco1)N1CCN(c2ccc(F)cc2)CC1 (stereo not drawn) the results were Pol eta inh 28%, Pol beta inh 20%, Pol iota inh 33%, WRN inhibitor -6% and Pol kappa inh 1%.
`Cc1ccc(S(=O)(=O)N2CCCC2)cc1C(=O)NCCOc1ccccc1` gave Pol eta inh -20%, L3MBTL1 block -2%, Pol iota inh 12%, WRN inhibitor 4% and Pol kappa inh 3%.
CCC1(C)Cc2nc(Cl)c(C#N)cc2CO1 (stereo not drawn) was read as Pol eta inh -7%, Pol beta inh 23%, Pol iota inh 32%, WRN inhibitor 9% and Pol kappa inh -7%.
N#C/C(=C\c1ccc(N2CCOCC2)o1)c1nc2ccccc2[nH]1 was read as Pol eta inh inconclusive, Pol beta inh inconclusive, L3MBTL1 block -22%, Pol iota inh -13%, WRN inhibitor 50µM* and Pol kappa inh inconclusive.
Screening CC(=O)c1cccc(NC(=O)Cc2cccs2)c1 returned Pol eta inh inconclusive, Pol beta inh 32µM*, L3MBTL1 block -13%, Pol iota inh -18%, WRN inhibitor -10%[57.1 µM] and Pol kappa inh inconclusive.
Screening Cc1ccc(CNCc2cn[nH]c2-c2ccc(C)cc2)cc1 returned Pol iota inh 10% and Pol kappa inh 8%.
Cc1ccc(CC(=O)NCCc2ccc(S(N)(=O)=O)cc2)cc1 was read as Pol eta inh 2%, Pol beta inh 22%, L3MBTL1 block 3%, Pol iota inh -13%, WRN inhibitor 0% and Pol kappa inh 2%.
CN(c1ccccc1)S(=O)(=O)c1ccc(NC(=O)C2CCCCC2C(=O)O)cc1 (stereo not drawn) was read as Pol eta inh -7%, Pol beta inh 21%, L3MBTL1 block 8%, Pol iota inh -14%, WRN inhibitor -4% and Pol kappa inh -7%.
For CCSc1ccc(-c2cc(NC=O)c3ncc(-c4cc(OC)c(OC)c(OC)c4)n3c2)cc1 the results were WRN inhibitor -11%.
For CC1CC(C)CN(C(=O)c2cccc(S(=O)(=O)Nc3cc(C(F)(F)F)ccc3Cl)c2)C1 (stereo not drawn) the results were Pol eta inh -28%, Pol beta inh 56µM*, L3MBTL1 block 0%, Pol iota inh 14%, WRN inhibitor -36% and Pol kappa inh -21%.
Screening COc1ccc(NC(=O)CNC(=O)Cn2c(C)cc3ccccc3c2=O)c(OC)c1 returned Pol eta inh -16%, Pol beta inh 79µM*, L3MBTL1 block -2%, Pol iota inh 116%, WRN inhibitor -16% and Pol kappa inh -20%.
COCCNC(=O)Cn1c(=O)n(CCCC(=O)NCc2ccc3c(c2)OCO3)c(=O)c2sccc21 was read as Pol eta inh -13%, Pol beta inh 5%, Pol iota inh 76%, WRN inhibitor 2% and Pol kappa inh -21%.
For CS(=O)(=O)c1ccc2nc(NC(=O)c3ccc(=O)[nH]c3)sc2c1 the results were Pol eta inh 50µM*, Pol beta inh -21%, Pol iota inh 50µM*, WRN inhibitor -17% and Pol kappa inh -17%.
Cc1[nH]c2ccccc2c1/C=N/Nc1ccccc1[N+](=O)[O-] was read as Pol eta inh 2%, Pol beta inh -2%, L3MBTL1 block 18µM*, Pol iota inh 156%, WRN inhibitor -8% and Pol kappa inh -4%.
`COc1ccccc1OCCNC(=O)c1ccccc1OCc1c(C)noc1C` gave Pol eta inh -12%, L3MBTL1 block -2%, Pol iota inh 12%, WRN inhibitor 4% and Pol kappa inh -6%.
